# Results reported in PMC4336329 (PLoS ONE, 2015).
# The whole screen tested about 310,000 compounds, of which about 14,000 (4.5%) showed an effect of 50% or more. Effects have a minus sign here. Only a selection was taken, and strong results are over-represented in it overall.
# Biological target: human ether-à-go-go-related gene (hERG) potassium channel (human, UniProt Q12809)
# Experiment: primary screen, population patch clamp on CHO cells stably expressing hERG; higher = less effect of the substance
# 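Further: peak tail current of the secondary pulse compared with the same well before compound.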
# human ether-à-go-go-related gene (hERG) potassium channel, sequence (Q12809 whole entry, looked up): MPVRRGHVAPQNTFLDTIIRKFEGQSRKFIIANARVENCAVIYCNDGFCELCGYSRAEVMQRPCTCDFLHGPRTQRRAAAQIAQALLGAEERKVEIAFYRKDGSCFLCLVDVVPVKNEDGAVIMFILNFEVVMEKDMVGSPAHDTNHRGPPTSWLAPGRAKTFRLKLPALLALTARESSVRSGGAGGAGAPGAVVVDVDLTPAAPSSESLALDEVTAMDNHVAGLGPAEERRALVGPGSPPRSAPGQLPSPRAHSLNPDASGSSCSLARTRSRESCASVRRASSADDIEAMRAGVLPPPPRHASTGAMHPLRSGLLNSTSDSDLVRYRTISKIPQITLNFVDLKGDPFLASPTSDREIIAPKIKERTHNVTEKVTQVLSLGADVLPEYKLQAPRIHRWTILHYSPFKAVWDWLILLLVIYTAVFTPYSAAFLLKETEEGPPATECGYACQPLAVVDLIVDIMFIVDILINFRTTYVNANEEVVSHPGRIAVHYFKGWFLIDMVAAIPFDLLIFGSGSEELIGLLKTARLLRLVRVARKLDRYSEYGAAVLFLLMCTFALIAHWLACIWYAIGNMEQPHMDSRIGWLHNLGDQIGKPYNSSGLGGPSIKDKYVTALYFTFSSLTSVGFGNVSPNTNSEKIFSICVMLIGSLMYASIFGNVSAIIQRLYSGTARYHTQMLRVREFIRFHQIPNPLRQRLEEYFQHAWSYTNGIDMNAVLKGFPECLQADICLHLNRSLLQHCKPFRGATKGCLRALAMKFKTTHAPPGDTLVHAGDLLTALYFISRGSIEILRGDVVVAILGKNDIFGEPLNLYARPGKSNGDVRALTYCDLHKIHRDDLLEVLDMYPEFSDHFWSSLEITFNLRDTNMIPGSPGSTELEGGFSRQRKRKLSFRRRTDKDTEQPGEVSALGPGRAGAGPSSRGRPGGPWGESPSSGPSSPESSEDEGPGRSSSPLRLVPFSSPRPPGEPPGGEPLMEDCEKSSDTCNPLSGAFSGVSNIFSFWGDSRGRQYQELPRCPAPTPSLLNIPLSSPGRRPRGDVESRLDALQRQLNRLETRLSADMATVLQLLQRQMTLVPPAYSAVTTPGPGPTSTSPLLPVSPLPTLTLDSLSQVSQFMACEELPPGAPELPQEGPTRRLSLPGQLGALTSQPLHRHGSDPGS
row,Structure (SMILES),"hERG current change (%, negative = inhibition) at 10uM [%]"
1,Cc1ccc2occ(CN3CC4CC(C3)c3cccc(=O)n3C4)c(=O)c2c1 (stereo not drawn),-63.9
2,Cc1ccc2nc3c(cc(C(=O)NCCN4CCOCC4)c(=N)n3CCCN3CCOCC3)c(=O)n2c1,-7.16
3,COc1cc(NC(=S)N2CCN(C/C=C/c3ccccc3)CC2)cc(OC)c1,-10.7
4,O=C(Nc1ccccc1C(=O)NC1CC1)c1ccccc1,12.9
5,CN(Cc1ccc(Br)cc1)C(=O)CCN1C(=O)c2cccc([N+](=O)[O-])c2C1=O,21.8
6,O=C(O)C1CCN(C(=O)OCc2ccccc2)CC1,13.8
7,COCc1ccc(CN2CCC(n3nccc3NC(=O)CCOc3ccccc3)CC2)o1,-0.748
8,CCN1CCN(CC(O)COCC2COc3ccccc3O2)CC1.Cl (stereo not drawn),-4.69
9,COc1ccccc1C(=O)N1CCN(Cc2nc(CC3CC3)no2)CC1,9.93
10,CCC(CC)c1nnc(NC(=O)C2CCN(C(=O)c3ccco3)CC2)s1,20.1
11,CC(C)C(=O)Nc1ccc(NC(=O)c2ccc3c(c2)OCO3)cc1,10.2
12,Nc1c2c(nc3ccn(Cc4ccccc4)c(=O)c13)CCC2,-66
13,CCOc1ccc(NC(=S)NCc2nc3ccccc3[nH]2)cc1,-74
14,CCCCn1c(=O)[nH]c(=O)c2c1nc(-c1ccc(C(F)(F)F)cc1)n2C,3.8
15,OCCC1CN(Cc2cccc3nccnc23)CCN1Cc1ccc(F)cc1 (stereo not drawn),-30.8
16,CC(NC(=O)C(=O)NCCN1CCN(C(=O)c2ccccc2Br)CC1)c1ccccc1 (stereo not drawn),6.37
17,CCOC(=O)C(C)NC(=O)c1cn(-c2ccc(OC)cc2)c(=O)c2ccccc12 (stereo not drawn),5.7
18,Cl.OCCNCc1ccc(OCc2ccc(Cl)cc2Cl)cc1,-45.8
19,Cc1ccc(N2CC(C(=O)OCC(=O)c3ccc([N+](=O)[O-])cc3)CC2=O)cc1 (stereo not drawn),-26.8

row,Structure (SMILES),"hERG current change (%, negative = inhibition) at 10uM [%]"
1,COC(=O)c1ccc(NC(=S)N2CCC(C(N)=O)CC2)cc1,12.2
2,O=C(COC(=O)CNC(=O)c1sc2ccccc2c1Cl)Nc1cc(Cl)cc(Cl)c1,-54.7
3,Cc1nn(C)c2ncc(C(N)=O)c(Oc3ccc(Cl)cc3)c12,7.24
4,CCn1c(=O)cc(OCC(=O)Nc2ccccc2C#N)c2ccccc21,6.06
5,O=C(NN1C(=O)C2C3C=CC(C4CC34)C2C1=O)c1ccccc1Cl (stereo not drawn),0.861
6,O=C(/C=C/c1ccccc1)N1CCCN(C(=O)/C=C/c2ccccc2)CC1,-68.5
7,Cc1ccc(OCC(O)CN2CCN(CCO)CC2)c(C)c1.Cl (stereo not drawn),4.18
8,CCn1c(SCCC(=O)O)nnc1-c1cccnc1,4.65
9,CC(=O)c1ccc(OCC(O)CN2CCC(C)CC2)cc1.Cl (stereo not drawn),-31.6
10,CCOC(=O)C1CCN(C2CC(=O)N(c3cccc(Cl)c3)C2=O)CC1 (stereo not drawn),-12
11,Cc1cc(C)cc(-n2c(C)cc(/C=C3\C(=N)N4N=C(CC(C)C)SC4=NC3=O)c2C)c1,5.86
12,COc1ccccc1C(=O)NCCC(=O)NCc1ccccn1,-2.66
13,CCN(CC)CCN1C(=O)c2ccccc2NC1c1ccc(C)cc1 (stereo not drawn),-66.1
14,COC(=O)c1cc(S(=O)(=O)NCC2CCN(Cc3cccc(F)c3)CC2)c[nH]1,-16.7
15,Cn1cc(CN2CCC(C(O)CCc3ccccc3)CC2)c(-c2ccccc2F)n1 (stereo not drawn),-71.3
16,O=C(Nc1ccc(N2CCN(C(=O)c3ccc(Cl)cc3)CC2)cc1)c1cc2ccccc2o1,-0.396
17,Cc1c(Cl)cccc1NC(=O)C1COc2ccccc2O1 (stereo not drawn),8.79
18,Cl.OC(COc1ccc2c(c1)OCO2)CN1CCN(c2ccc(F)cc2)CC1 (stereo not drawn),-66.1
19,CNP(=O)(Oc1ccccc1)OC12CC3CC(CC(C3)C1)C2 (stereo not drawn),-2.75

row,Structure (SMILES),"hERG current change (%, negative = inhibition) at 10uM [%]"
1,COc1ccc(/C=C/C(=O)c2ccc(NC3=NCCCS3)cc2)cc1OC,-37.7
2,O=C(NCCc1ccccc1)c1ccc2nc(N3CCOCC3)sc2c1,3.75
3,C[N+](C)(CC#Cc1ccccc1)CC(=O)c1ccccc1.[Br-],-13.5
4,CCCNC(=O)OCc1cccnc1Sc1ccc(C)cc1,-30
5,O=c1c2[nH]c3cccc(Cl)c3c2ncn1CC1CCCO1 (stereo not drawn),-9.51
6,CC1CCCN(CC(O)COc2ccc3c(c2)OCO3)C1.Cl (stereo not drawn),-15.1
7,O=C(NCCO)/C(=C\c1cccc([N+](=O)[O-])c1)NC(=O)c1ccco1,6.73
8,Cc1ccc(C(=O)N2CCN(c3ccc(NC(=O)c4cccnc4Cl)cc3)CC2)cc1,-27.8
9,Cc1nc(NC(=O)CSc2nnc3ccccn23)c(Cl)cc1Cl,-3.58
10,CN(C)N=Nc1ccc(S(=O)(=O)N2CCSC2C(=O)O)cc1 (stereo not drawn),2.21
11,CC1(C(=O)OCc2cc(=O)n3cc(Br)ccc3n2)CC1(Cl)Cl (stereo not drawn),-54.3
12,Clc1ccccc1OCCN1CCCCC1,-16.2
13,CCOC(=O)C1CCN(c2nc3ccccc3nc2C(C#N)C(=O)OCCOC)CC1 (stereo not drawn),-27.4
14,O=C(CSc1nc2ccccc2c(=O)n1Cc1ccc(Cl)cc1)NCc1cccs1,-52.5
15,COC(=O)c1ccc(N=C2SCC(=O)N2C)cc1,14.3
16,CCN(CC)CCC(c1ccc(N(C)C)cc1)c1c(OC)cc(OC)c2ccc(=O)oc12 (stereo not drawn),-11.7
17,S=c1[nH]nc(-c2ccc(Br)cc2)n1-c1ccc(Br)cc1,12.2
18,Cc1cc(C)c2nc(N3CCC(C(=O)NCCCN4CCCCC4)CC3)sc2c1,-37.2
19,Cc1ccc2c(C)c(C(=O)N(Cc3cccs3)C3CCS(=O)(=O)C3)oc2c1 (stereo not drawn),-20.8
